In PubChem BioAssay (EPA / NIEHS):
Records with an inconclusive call do not appear. The source made the active and inactive calls. How the source made its calls, unless noted: active means hit-call score of the fitted dose curve at least 0.9, where 1 is the maximum; inactive means score below 0.9.

Tests used:
[1] = biological target: Transcription factor Sp1 (Homo sapiens) (UniProt P08047); assay: ATG_Sp1_CIS: Attagene CIS-FACTORIAL HepG2 Assay for human Specificity Protein 1 (Sp1) (AID 2282961); conditions: HepG2 Sp1 cis-reporter transcription, actives raise or lower the signal
Sequence of Transcription factor Sp1 (Homo sapiens) (P08047 whole entry, looked up): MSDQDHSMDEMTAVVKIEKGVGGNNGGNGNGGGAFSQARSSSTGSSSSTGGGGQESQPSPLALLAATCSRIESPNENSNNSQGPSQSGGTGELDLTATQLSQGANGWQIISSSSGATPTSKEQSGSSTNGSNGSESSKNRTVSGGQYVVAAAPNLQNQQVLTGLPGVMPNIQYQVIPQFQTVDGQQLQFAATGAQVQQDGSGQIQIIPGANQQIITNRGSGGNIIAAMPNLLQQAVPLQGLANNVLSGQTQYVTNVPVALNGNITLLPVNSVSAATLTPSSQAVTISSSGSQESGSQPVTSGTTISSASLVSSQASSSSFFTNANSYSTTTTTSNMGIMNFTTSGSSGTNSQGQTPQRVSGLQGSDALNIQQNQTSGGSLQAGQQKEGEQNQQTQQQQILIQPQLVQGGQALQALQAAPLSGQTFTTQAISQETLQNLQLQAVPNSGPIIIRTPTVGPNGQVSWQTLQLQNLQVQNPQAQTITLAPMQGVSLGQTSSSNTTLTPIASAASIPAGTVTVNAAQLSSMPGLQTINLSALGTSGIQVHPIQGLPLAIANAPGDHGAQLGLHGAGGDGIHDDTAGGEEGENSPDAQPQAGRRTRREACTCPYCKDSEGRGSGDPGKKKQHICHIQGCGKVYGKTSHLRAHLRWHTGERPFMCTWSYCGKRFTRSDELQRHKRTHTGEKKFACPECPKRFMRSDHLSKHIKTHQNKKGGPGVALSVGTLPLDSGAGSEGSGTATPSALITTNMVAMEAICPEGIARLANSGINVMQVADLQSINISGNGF
Summary of the method: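 Measures mRNA induction of an Sp1-linked reporter in HepG2 cells 24 h post-dosing. Multiplexed reporters read by RT-PCR and capillary electrophoresis; DMSO serves as negative control and baseline.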

[2] = ATG_SREBP_CIS: Attagene CIS-FACTORIAL HepG2 Assay for human Sterol Regulatory Element Binding (SREBP) (AID 2282962); conditions: HepG2 Attagene cis-factorial SREBP reporter, mRNA; actives raise or lower the signal
Summary of the method: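 HepG2 cells transiently transfected with multiplexed cis-promoter reporter units sensing endogenous transcription factors; reporter mRNA measured 24 h after dosing by RT-PCR, 6-FAM labeling, HpaI digestion and capillary electrophoresis. Bidirectional fit versus DMSO.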

[3] = biological target: Signal transducer and activator of transcription 3 (Homo sapiens) (UniProt P40763); assay: ATG_STAT3_CIS: Attagene CIS-FACTORIAL HepG2 Assay for human Signal Transducer and Activator of Transcription 3 (STAT3) (AID 2282963); conditions: HepG2, Attagene cis-factorial STAT3 reporter transcription; actives raise or lower the signal
Sequence of Signal transducer and activator of transcription 3 (Homo sapiens) (P40763 whole entry, looked up): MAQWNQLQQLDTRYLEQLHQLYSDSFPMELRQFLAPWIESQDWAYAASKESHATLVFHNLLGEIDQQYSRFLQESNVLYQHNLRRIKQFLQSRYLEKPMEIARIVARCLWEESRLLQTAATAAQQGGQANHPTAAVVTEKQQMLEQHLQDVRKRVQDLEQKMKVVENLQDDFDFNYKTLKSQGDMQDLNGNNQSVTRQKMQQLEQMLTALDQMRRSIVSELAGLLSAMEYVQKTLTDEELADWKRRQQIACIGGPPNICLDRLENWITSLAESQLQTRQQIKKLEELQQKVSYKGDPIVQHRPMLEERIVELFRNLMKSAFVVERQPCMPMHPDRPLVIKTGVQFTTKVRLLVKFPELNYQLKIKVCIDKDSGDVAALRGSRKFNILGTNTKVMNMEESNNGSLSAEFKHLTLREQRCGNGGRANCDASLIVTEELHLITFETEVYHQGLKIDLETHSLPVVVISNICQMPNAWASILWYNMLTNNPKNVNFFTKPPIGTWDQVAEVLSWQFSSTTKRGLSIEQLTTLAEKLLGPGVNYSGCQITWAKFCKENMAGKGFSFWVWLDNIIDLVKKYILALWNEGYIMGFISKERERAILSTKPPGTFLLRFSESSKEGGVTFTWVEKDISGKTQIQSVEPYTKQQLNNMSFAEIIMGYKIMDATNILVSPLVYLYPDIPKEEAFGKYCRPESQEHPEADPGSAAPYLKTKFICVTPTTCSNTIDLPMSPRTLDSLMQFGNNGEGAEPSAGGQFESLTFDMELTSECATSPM
Summary of the method: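 After a 24 h compound incubation, total RNA from MRTU-transfected HepG2 cells was converted to cDNA and reporter sequences PCR-amplified, labelled and profiled by capillary electrophoresis. Gain and loss of signal were referenced to DMSO.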

[4] = ATG_TA_CIS: Attagene CIS-FACTORIAL HepG2 Assay for human TA Basal Promoter (AID 2282964); conditions: HepG2 Attagene CIS-factorial TA basal promoter reporter; actives raise or lower the signal
Summary of the method: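 Transfected HepG2, 24 h compound exposure; RNA → RT-PCR → FAM primer extension → HpaI cut → CE fluorescence. Gain/loss-of-signal fitted against DMSO negative control. Background-control readout.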

[5] = ATG_TCF_b_cat_CIS: Attagene CIS-FACTORIAL HepG2 Assay for human T-Cell-Factor with beta-catenin (TCF/b-cat) (AID 2282965); conditions: HepG2 TCF/beta-catenin cis-reporter transcription, actives raise or lower the signal
Summary of the method: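 Endogenous transcription factor activity is captured through cis-promoter reporter constructs transiently introduced into human HepG2 liver cells. Induced reporter mRNA is measured after 24 h and fitted bidirectionally relative to DMSO.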

[6] = ATG_TAL_CIS: Attagene CIS-FACTORIAL HepG2 Assay for human TAL Basal Promoter (AID 2282966); conditions: HepG2 Attagene cis-factorial TAL promoter reporter; actives raise or lower the signal;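 further: background control endpoint measuring basal TAL promoter reporter mRNA not a specific factor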
Summary of the method: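 Readout: reporter mRNA, fluorescence by CE. System: HepG2, transient multi-reporter transfection, endogenous TF activity. Exposure: 24 h. Analysis: bidirectional, DMSO-normalized; background control.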

[7] = ATG_VDRE_CIS: Attagene CIS-FACTORIAL HepG2 Assay for human Vitamin D Receptor Element (VDRE) (AID 2282968); conditions: HepG2 VDRE cis-reporter transcription, actives raise or lower the signal
Summary of the method: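 In transiently transfected HepG2 liver cells, gain or loss of reporter mRNA after 24 h exposure is scored relative to DMSO, using fluorescence detection by capillary electrophoresis of RT-PCR products.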

[8] = biological target: Estrogen receptor (Homo sapiens) (UniProt P03372); assay: ATG_ERa_TRANS: Attagene TRANS-FACTORIAL HepG2 Assay for human Estrogen Receptor alpha (ERa) (AID 2282970; active means hit-call score of the fitted dose curve at least 0.9, where 1 is the maximum); conditions: HepG2 Attagene TRANS ERa GAL4 reporter, mRNA
Sequence of Estrogen receptor (Homo sapiens) (P03372 whole entry, looked up, the tested form may be a part): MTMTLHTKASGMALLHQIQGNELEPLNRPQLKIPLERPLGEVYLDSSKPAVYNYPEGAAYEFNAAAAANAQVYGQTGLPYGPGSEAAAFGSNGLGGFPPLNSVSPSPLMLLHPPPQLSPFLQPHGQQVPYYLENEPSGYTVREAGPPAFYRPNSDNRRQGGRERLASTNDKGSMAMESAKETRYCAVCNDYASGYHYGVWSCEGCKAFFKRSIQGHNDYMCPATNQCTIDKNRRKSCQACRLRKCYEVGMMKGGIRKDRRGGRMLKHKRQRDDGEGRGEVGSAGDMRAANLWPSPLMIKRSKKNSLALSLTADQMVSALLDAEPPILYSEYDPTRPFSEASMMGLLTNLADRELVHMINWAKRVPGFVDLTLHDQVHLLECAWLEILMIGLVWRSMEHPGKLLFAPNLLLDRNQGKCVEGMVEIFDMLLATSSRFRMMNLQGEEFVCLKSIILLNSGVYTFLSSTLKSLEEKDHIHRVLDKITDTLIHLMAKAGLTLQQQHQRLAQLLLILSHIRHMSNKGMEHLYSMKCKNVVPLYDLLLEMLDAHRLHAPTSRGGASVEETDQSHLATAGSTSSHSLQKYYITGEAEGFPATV
Summary of the method: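 Transactivation via ERa-Gal4 chimera in HepG2; 24 hour incubation; reporter mRNA detected by fluorescence RT-PCR and capillary electrophoresis.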

[9] = ATG_TGFb_CIS: Attagene CIS-FACTORIAL HepG2 Assay for human Transforming Growth Factor (TGF) (AID 2282967); conditions: HepG2 Attagene CIS TGFb reporter, mRNA transcription; actives raise or lower the signal
Summary of the method: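 Readout: fluorescently labeled reporter cDNA fragments resolved by capillary electrophoresis after RT-PCR. Transfected HepG2 cells dosed for 24 h; endogenous TF activity at TGFB1-linked cis element; gain or loss fitted relative to DMSO.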

[10] = biological target: Nuclear receptor subfamily 1 group I member 3 (Homo sapiens) (UniProt Q14994); assay: ATG_CAR_TRANS: Attagene TRANS-FACTORIAL HepG2 Assay for human Constitutive Androstane Receptor (CAR) (AID 2282969; active means hit-call score of the fitted dose curve at least 0.9, where 1 is the maximum;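 further: activators raise reporter mRNA above DMSO so AC50 marks induction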); conditions: HepG2 Attagene TRANS-FACTORIAL CAR reporter
Sequence of Nuclear receptor subfamily 1 group I member 3 (Homo sapiens) (Q14994 whole entry, looked up, the tested form may be a part): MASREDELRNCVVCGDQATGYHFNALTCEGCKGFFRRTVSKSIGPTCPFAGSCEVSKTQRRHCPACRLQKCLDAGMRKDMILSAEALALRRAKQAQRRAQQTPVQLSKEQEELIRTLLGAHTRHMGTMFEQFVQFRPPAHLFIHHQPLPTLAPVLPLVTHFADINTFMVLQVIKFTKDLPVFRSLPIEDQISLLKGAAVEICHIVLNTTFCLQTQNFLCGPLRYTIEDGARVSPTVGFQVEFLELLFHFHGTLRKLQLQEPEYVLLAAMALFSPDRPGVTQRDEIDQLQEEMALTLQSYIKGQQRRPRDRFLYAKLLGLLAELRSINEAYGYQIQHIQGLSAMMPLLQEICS
Summary of the method: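 Readout is reporter mRNA induction, quantified by fluorescent primer extension and capillary electrophoresis after RT-PCR. Cells were HepG2 transiently carrying chimeric NR-Gal4 constructs with GAL4-UAS reporters, treated for 24 h; activity scored upward from DMSO.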

Measured: AC50

CCOP(=O)(OCC)SCCSCC
inactive: [1] | [2] | [3] | [4] | [5] | [6] | [7] | [8]

O=S(=O)(F)C(F)(F)C(F)(F)C(F)(F)C(F)(F)F
inactive: [1] | [2] | [3] | [4] | [5] | [9] | [7]

Fc1cccc(Cl)c1CCl
inactive: [2] | [3] | [4] | [6] | [9] | [10] | [8]
active: [1] 65.3 µM | [5] 100 µM

O=C(Cl)OCCOCCOC(=O)Cl
inactive: [1] | [2] | [3] | [4] | [5] | [6] | [7] | [10] | [8]

CCCCOC(C)=O
inactive: [1] | [2] | [3] | [4] | [5] | [6] | [9] | [8]

CC(C)(COCC1CO1)COCC1CO1 (configuration not stated)
active: [7] 38.7 µM
inactive: [1] | [2] | [3] | [4] | [5] | [6] | [10] | [8]

O=c1nc(O)n(Cl)c(=O)n1Cl
inactive: [1] | [2] | [3] | [4] | [5] | [9]

CC1(C)[C@H](/C=C2\CCSC2=O)[C@@H]1C(=O)OCc1coc(Cc2ccccc2)c1
active: [4] 30.5 µM
inactive: [1] | [2] | [3] | [5] | [6] | [10]

Oc1ccc(Cc2ccc(O)cc2)cc1
inactive: [1] | [2] | [3] | [4] | [5] | [6] | [9]
active: [8] 0.842 µM

Cc1ccccc1OP(=O)(Oc1ccccc1)Oc1ccccc1
inactive: [1] | [3] | [4] | [5] | [6] | [10]
active: [2] 7.9 µM | [7] 1.25 µM | [8] 3.57 µM

CCCCCCCCBr
inactive: [1] | [2] | [3] | [4] | [5] | [6] | [7]

FC(F)OCC(F)(F)C(F)(F)F
inactive: [1] | [2] | [3] | [4] | [5] | [6] | [7]

Cl[C@H]1OCCO[C@@H]1Cl
inactive: [1] | [2] | [3] | [4] | [5] | [9]

C=CC(=O)OCC(COC(=O)C=C)(COC(=O)C=C)COC(=O)C=C
inactive: [2] | [3] | [4] | [6] | [8]
active: [1] 8.41 µM | [5] 8.6 µM

BrCc1ccc(Br)cc1
inactive: [1] | [2] | [3] | [4] | [5] | [6] | [7] | [10]

CCCCCCCCCCCCN(C)C
inactive: [3] | [4] | [8]
active: [1] 53.2 µM | [2] 49 µM | [5] 48.4 µM | [6] 51.4 µM | [7] 33.4 µM

Brc1ccc(Br)cc1
inactive: [1] | [2] | [3] | [4] | [5] | [9] | [7]

Clc1cc(C(Cl)(Cl)Cl)cnc1Cl
active: [2] 17.5 µM | [5] 8.55 µM
inactive: [1] | [3] | [6] | [9] | [7]

CNC(=O)N(C)c1nc2ccccc2s1
inactive: [1] | [2] | [3] | [5] | [6] | [9] | [7] | [10]

CC(C)[N+](=O)[O-]
inactive: [1] | [2] | [3] | [5] | [6] | [9] | [7]
